Pf Dd2 inh – qHTS Primary assay for Inhibitors of Plasmodium falciparum Dd2 growth in vitro; P. falciparum Dd2 growth, SYBR Green, 72 h; Potency, µM (series often up to 28.9 µM), for inactives: at the highest dose activity, negative = inhibition, most hits filed as inhibitors; 120,000 tested, 4.3% active; AID 1347417, 2020; active = well fitted inhibition curve with a large enough effect;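 note: plate controls were DMSO vehicle for no effect and reference drug for full effect; nearly all actives have a fitted effect of over 65% in size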
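Infected erythrocytes (Dd2, 0.3% parasitemia, 2.5% hematocrit final) are added to compound in RPMI-1640/Albumax II medium, grown 72 h at 37C in low oxygen, then lysed with saponin/Triton-X containing SYBR Green and read by fluorescence.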
Starred values were filed as active, the others as inactive; i = inactive; [ ] = another dose, or the depositor's remark. Many of the other results were omitted from the sample, so hits are more common in it than they were. Potency is the fitted concentration of half-maximal effect.

SMILES | Pf Dd2 inh
Cc1ncoc1C(=O)NCc1cccnc1N(C)Cc1ccccc1 | -8.0%
OCc1ccc(-c2cc(-c3ccncc3)c3cncn3c2)cc1 | -5.6%[44.1 µM]
CC(C)CCN1C[C@@H](NC(=O)c2cccnc2)C[C@H]1CO | i
COc1cc(C2CC(=O)N(CC(=O)Nc3ccccc3F)c3ccccc3S2)cc(OC)c1OC (stereo not given) | 3.16µM*
O=C(c1cc(F)ccc1Cl)N1C[C@@H](CO)[C@H](c2ccccn2)C1 | 16.3%
CCCNC(=O)c1cc2sc(C)c(CN3CCCCC3)c2[nH]1 | -23.9%
CC(C)NC(=O)C[C@@H]1C[C@H]2O[C@H](CNC(=O)NC3CCCCC3)[C@@H](O)[C@H]2O1 | 13.9%[44.1 µM]
Cc1ccc(CN2CCOc3ccc(C(=O)NCc4ccccc4F)cc3C2)o1 | i
O=C(NCc1ccc2c(c1)OCO2)C1CN(c2ccc(Cl)cc2)C(=O)N1 (stereo not given) | 12.7%
C[C@]1(CO)[C@H]2Cc3sc(-c4ccccc4)nc3[C@@H](CC(=O)N3CCOCC3)[C@]2(C)CC[C@H]1O | i
COc1ccc(CCNC(=O)CCCn2c(=O)c3ccccc3n(CC(=O)Nc3cccc(C)c3)c2=O)cc1OC | 10µM*
Cc1ncoc1C(=O)N1CCCC(CCc2ccc(F)c(F)c2)C1 (stereo not given) | -5.0%
CCOc1ccccc1CNC(=O)[C@H]1CN(C(C)C)C[C@H]1C(=O)O | 4.0%
O=C(Cn1ccn2nc(-c3ccc(F)cc3)c(CO)c2c1=O)Nc1ccc(C(F)(F)F)cc1 | -2.1%
COCC1CCN(C(=O)c2coc(COc3cccc(F)c3)n2)C1 (stereo not given) | -1.8%
O=C(C1CCCCC1)N1CC[C@H](c2nc3ccccc3s2)C1 | -25.5%[44.1 µM]
O=C(Nc1cc(F)cc(F)c1)N1CCCC1c1nncn1C1CCCC1 (stereo not given) | -3.4%
O=C(NCC1(COc2ccccc2)C[C@@H](O)[C@@H](O)C1)C1CCCC1 (stereo not given in full) | -7.2%[44.1 µM]
COc1ccc(C2(C(=O)N(C)Cc3ccc(F)cc3)CCOCC2)cc1 | 3.5%
O=C(c1ccccc1F)N1CCC2(C1)C(=NC1CCCCC1)NC(=O)N2c1cc(F)cc(F)c1 (stereo not given) | -3.7%
Cc1ccc(NC(=O)C(=O)NCC(c2cccnc2)N2CCN(Cc3ccccc3)CC2)cc1 (stereo not given) | 80.8%[0.594 µM]
C#CCNC(=O)c1cc(-c2cccc(C(F)(F)F)c2)c2nncn2n1 | 14.1µM*
O=C(Cn1nc2n(c1=O)CCCCC2)NCc1ccccc1Br | -22.6%
COCCOc1ccc(C(=O)N[C@@H]2CN(C(=O)Nc3cccc(C(F)(F)F)c3)CCC[C@H]2O)cc1 | i
O=C1CCN(C(=O)c2ccco2)CCCC(C(=O)NCc2ccccc2)CCN1 (stereo not given) | -13.1%
SMILES | Pf Dd2 inh
CS(=O)(=O)N1CCCC(C(=O)NCCCN2CCCc3ccccc32)CCNC(=O)CC1 (stereo not given) | -14.4%
Cc1ccc(S(=O)(=O)c2cn(Cc3cccc(C)c3)c3cc4c(cc3c2=O)OCO4)cc1 | -10.9%
COc1ccc(C(=O)NC[C@H]2O[C@@H](CO)[C@@H](O)[C@H]2N2CCc3ccccc3C2)cc1 | -24.5%
CCCCCC(=O)Nc1nc2c(s1)C[C@@H]1[C@](C)(CO)[C@H](O)CC[C@@]1(C)[C@@H]2CC(=O)NCc1cc(F)cc(F)c1 | 7.94µM*
O=C(C1CC(=O)N(c2n[nH]c3ccccc23)C1)N1CCSCC1 (stereo not given) | -8.6%
CC(=O)c1ccc(N2CCN(c3ncnc4c3cnn4-c3cc(Cl)ccc3C)CC2)cc1 | 11.2µM*
COCCN1CCNc2nc(CNc3ccon3)n(Cc3ccccc3)c2C1=O | 11.2µM*
Cc1cc(C)c(CNC(=O)c2nc(-c3ccccc3)cc3c2ccn3C(C)C)c(=O)[nH]1 | i
O=C(Cn1c(=O)oc2ccccc21)N1CCC2(CC1)CC(OCC1CC1)CCO2 (stereo not given) | -3.5%
CSc1ccc(C2c3[nH]c4ccccc4c3CCN2C(=O)CCc2ccccc2)cc1 (stereo not given) | -19.7%
Cc1cc(CNC(=O)c2cc(C(C)C)n3ncnc3n2)c2[nH]c(C)c(C)c2c1 | 8.91µM*
CN1Cc2ccc(NCc3ccccc3)nc2C(C)(C(=O)NCCOc2ccccc2)C1 (stereo not given) | -7.2%[44.1 µM]
COCC[C@]1(O)CCN(C(=O)CCCc2ccccc2)C[C@H]1C | -7.6%
Cc1ccc2nc(N3CCC(C(=O)N4CCN(c5cccc(C)c5C)CC4)CC3)[nH]c2c1 | -6.6%
CN1CC(=O)N(C2CCNCC2)Cc2c1ncnc2N1CCCC(O)C1 (stereo not given) | 13.5%
O=C(c1ccc2c(c1)N(Cc1ccccc1F)C(=O)c1ccccc1S2=O)N1CCN(c2ccccc2)CC1 (stereo not given) | -2.0%
CN1C(=O)CCc2cc(NC(=O)Cc3ccccc3Cl)ccc21 | -9.9%
Cc1ccc(S(=O)(=O)Nc2ccc3c(c2)CN(Cc2ccccc2)C(=O)CO3)cc1 | i
CCCCN1C(=O)C(O)(CC(=O)c2ccc(C(C)(C)C)cc2)c2ccccc21 (stereo not given) | 1.26µM*
CN(C(=O)Nc1ccccc1)C1CCCc2ccccc21 (stereo not given) | 15.8µM*
COc1ccc(CC(=O)NC2CCN(c3cc(-c4ccc(F)cc4)[nH]n3)CC2)cc1OC | i
O[C@@H]1C[C@@H](c2nc(-c3ccc4c(c3)OCO4)no2)N(Cc2cccc(OC(F)(F)F)c2)C1 | -10.0%
Cn1cccc1CN1CCCN(S(=O)(=O)c2ccccc2)CCC(=O)NCC1 | -28.5%
CC(=O)Nc1ccc(NC(=O)c2cc3sc(C)c(CN4CCCCC4)c3[nH]2)cc1 | 2.24µM*
COC(=O)c1c(NC(=O)COc2c(C)ccc(C)c2C)sc2c1CCC(C)C2 (stereo not given) | 26.3%
SMILES | Pf Dd2 inh
CC(C)CCN1CCC(N2CCN(C(=O)c3ccc(C(F)(F)F)cc3)CC2)C1=O (stereo not given) | -22.0%
O=C1CC(c2noc(-c3cc(F)ccc3F)n2)CN1c1ccc(F)cc1 (stereo not given) | 4.2%
N#Cc1cccc(NC(=O)NC[C@H]2C[C@@H]3CCN2C[C@@H]3CN2CCN(c3ccc(F)cc3)CC2)c1 | i
COc1ccc(-n2ncc(C(C)NC(=O)Cc3ccc4c(c3)OCO4)c2C)cc1 (stereo not given) | i
CNC(=O)[C@@H]1CN(C(=O)c2occc2C)C[C@H]1COC | 25.7%
CCN(CC)C(=O)C[C@@H]1c2nc(NC(=O)C3CCC3)sc2C[C@@H]2[C@](C)(CO)[C@H](O)CC[C@]21C | 7.08µM*
COc1ccccc1CNC(=O)Cc1csc2nc(-c3ccccc3)cn12 | -20.4%
COc1ccc(C2CC(=O)N(Cc3ccc(F)cc3)c3ccccc3S2)cc1OC (stereo not given) | 22.3%
CC(C)Oc1ccc(C(=O)N2[C@@H]3CC[C@H]2CC(NC(=O)c2ccc(F)cc2)C3)cc1 (stereo not given in full) | -15.9%
CCOC(=O)C1(Cc2ccccc2C)CCCN(Cc2cnc(C)s2)C1 (stereo not given) | 11.2µM*
O=C(Nc1cccc(Cl)c1)N1CC2CCCN2c2ccccc21 (stereo not given) | 8.91µM*
c1coc(-c2nc3ccncc3[nH]2)c1 | -24.1%[44.1 µM]
COCCN1C(=O)NC(c2ccccc2OC)C2=C1COC2=O (stereo not given) | -19.9%
Cc1oc(C(O)c2ccccc2F)nc1C(=O)Nc1ccccc1C(N)=O (stereo not given) | i
CC(C)CN1CCC(O)(c2csc(CN3CCOCC3)n2)CC1 | 11.3%[44.1 µM]

Source: PubChem BioAssay
